# Results from PubChem BioAssay (NCATS).
# Values without a mark were called inactive. Active and inactive are the calls of the source.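 How the source made its calls: active means compounds whose dose series gives a full or clear partial fitted curve of increased nuclear translocation; inconclusive means weak partial curve or effect only at the top dose; inactive means no dose-dependent translocation response.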
# Target: Glucocorticoid receptor (Homo sapiens) (UniProt P04150)
# Assay: GR-GFP Redistribution (AID 450)
# Conditions: U2OS GR-GFP nuclear translocation, laser cytometry, 2 h
# Excerpt: NIH Molecular Libraries Screening Centers Network [MLSCN]
# NIH Chemical Genomics Center [NCGC]
# The glucocorticoid receptor (GR) Redistribution assay (BioImage) enables the visualization of GR cytoplasmic to nuclear translocation by the use of a GR-GFP fusion. GR is normally cytosolic, however ligands such as dexamethasone, cause nuclear translocation where the protein binds to response elements and interacts with various co-factors to modulate transcription. Because both functional agonists and antagonists can induce nuclear translocation, this assay can detect ligands regardless of their effects on gene expression. GR-GFP expressing U20S cells were used here. Dexamethasone was the positive control for translocation and data normalization. Detection of nuclear translocation was performed in 1536-well plates using the Acumen laser scanning plate cytometer (TTP LabTech). Validation of this assay and a detailed protocol have been described.
# NCGC Assay Protocol Summary:
# GR-GFP U2OS cells were maintained in DMEM with Glutamax and high glucose, 1% v/v penicillin-streptomycin, and 0.5 mg/mL Geneticin. For cell culture, 10% […] fetal bovine serum (FBS) was used (Invitrogen #26140-079). For cell plating 10% dextran, charcoal-stripped FBS (Hyclone SH30068.03) was used. U2OS cells were trypsin treated, suspended in medium, and passed through a 40 um basket filter. The cells were seeded at 600 cells/5 uL/well into clear-bottom black sided 1536-well plates and incubated for approximately 20 hrs, 37degC, 5%, CO2 in a tissue culture incubator. Twenty-three nL of compound was delivered by pin tool and the plates were incubated as above for 2 hrs. The compounds were tested as a 7-point titration ranging from 46 uM to 0.6 nM. The cells were fixed using the Kalypsys Washer/Dispenser station. The fixing protocol involved aspiration of the cell media, addition of 6 uL/well of PBS, aspiration of PBS, addition of 5uL/well of 100% methanol, aspiration of methanol, and addition of 3 uL/well PBS with 1.5 uM propidium iodide (PI). The plates were read by the Acumen Explorer using a 1 x 8 um scan of the whole well area. PI fluorescence triggered the collection of PI and GFP signals. A nuclei population was defined by a 10 to 100 um width and depth filter that eliminated small and large fluorescent particles. Two subpopulations of nuclei were then defined by peak intensity of GFP fluorescence to obtain translocated and untranslocated objects. The number of translocated objects was used for data normalization.
# Keywords: NIH Roadmap, MLSCN, MLI, MLSMR, sOGT, qHTS, NCGC
# Potency means the concentration at half of the fitted maximal effect.
# Sequence of Glucocorticoid receptor (Homo sapiens) (P04150 whole entry, looked up): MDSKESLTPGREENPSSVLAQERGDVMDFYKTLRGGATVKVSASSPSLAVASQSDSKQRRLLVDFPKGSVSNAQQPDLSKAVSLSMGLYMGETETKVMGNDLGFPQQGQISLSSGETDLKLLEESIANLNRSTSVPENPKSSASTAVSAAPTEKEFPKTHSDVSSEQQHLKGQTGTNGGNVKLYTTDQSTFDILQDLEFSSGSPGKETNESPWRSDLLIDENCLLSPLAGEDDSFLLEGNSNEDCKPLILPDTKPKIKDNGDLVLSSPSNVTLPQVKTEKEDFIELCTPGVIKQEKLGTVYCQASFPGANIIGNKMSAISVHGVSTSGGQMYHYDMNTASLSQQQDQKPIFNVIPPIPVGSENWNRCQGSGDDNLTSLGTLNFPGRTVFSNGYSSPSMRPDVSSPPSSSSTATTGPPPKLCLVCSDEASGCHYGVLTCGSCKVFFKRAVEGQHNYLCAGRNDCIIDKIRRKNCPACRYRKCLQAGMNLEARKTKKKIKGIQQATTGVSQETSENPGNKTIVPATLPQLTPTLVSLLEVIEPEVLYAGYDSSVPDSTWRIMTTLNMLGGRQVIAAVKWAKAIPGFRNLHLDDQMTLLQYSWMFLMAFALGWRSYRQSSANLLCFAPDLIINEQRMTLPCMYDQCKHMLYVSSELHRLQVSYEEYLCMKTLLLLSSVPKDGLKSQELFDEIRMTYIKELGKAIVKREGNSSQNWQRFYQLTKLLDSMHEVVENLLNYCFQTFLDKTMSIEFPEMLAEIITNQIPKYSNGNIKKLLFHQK
row,Structure (SMILES),Potency
1,CNc1ncnc2c1ncn2[C@@H]1O[C@H](CO)[C@@H](O)[C@@H]1O,> 20.6 µM
2,Clc1ccc(CC[C@H](Cn2ccnc2)Sc2c(Cl)cccc2Cl)cc1,> 20.6 µM
3,CC[N+](CC)(CC)CC[C@](O)(c1ccccc1)C1CCCCC1,> 20.6 µM
4,O=C(/C=C\c1ccc(O)c(O)c1)O[C@@H]1C[C@](O)(C(=O)O)C[C@@H](O)[C@@H]1O,> 20.6 µM
5,NC[C@@H]1O[C@H](O[C@H]2[C@H](O)[C@H](O[C@@H]3O[C@H](CO)[C@@H](O)[C@H](N)[C@@H]3O)[C@@H](N)C[C@H]2N)[C@@H](O)[C@H](O)[C@@H]1O,> 20.6 µM
6,CS(=O)(=O)Nc1cccc(-c2nc(Nc3ccc(F)cc3)c3ccccc3n2)c1,> 46 µM
7,FC(F)(F)c1ccccc1-c1ccc2ncnc(NC3CCNCC3)c2c1,> 46 µM
8,CC(C)(C)NC(=O)[C@@H]1C[C@H]2CCCC[C@@H]2CN1C[C@H](O)[C@H](Cc1ccccc1)NC(=O)[C@@H](CC(N)=O)NC(=O)c1ccc2ccccc2n1,> 20.6 µM
9,CC1(C)[C@@H](OC(=O)CCC(=O)O)CC[C@@]2(C)[C@H]1CC[C@@]1(C)[C@H]2C(=O)C=C2[C@H]3C[C@](C)(C(=O)O)CC[C@]3(C)CC[C@@]21C,> 20.6 µM
10,CC(C)n1c(/C=C\[C@@H](O)C[C@@H](O)CC(=O)O)c(-c2ccc(F)cc2)c2ccccc21,> 20.6 µM
11,CCCC(=O)Nc1ccc(OC[C@@H](O)CNC(C)C)c(C(C)=O)c1,> 20.6 µM
12,CC(=O)Nc1cc2ccccc2oc1=O,> 20.6 µM
13,CO[C@H]1[C@H](O[C@H]2O[C@@H](C)[C@@H](O[C@@H]3C[C@](C)(O)[C@H](OC(=O)CC(C)C)[C@H](C)O3)[C@@H](N(C)C)[C@@H]2O)[C@@H](CC=O)C[C@@H](C)[C@@H](O)/C=C\C=C/C[C@@H](C)OC(=O)C[C@H]1OC(C)=O,> 20.6 µM
14,C[C@H](CCC(=O)NCC(=O)O)[C@H]1CC[C@H]2[C@H]3[C@@H](C[C@@H](O)[C@]12C)[C@]1(C)CC[C@H](O)C[C@@H]1C[C@@H]3O,> 20.6 µM
15,CC[N+]1(C)[C@@H]2CC[C@H]1CC(OC(=O)[C@H]1CC[C@@](C(=O)OC3C[C@H]4CC[C@@H](C3)[N+]4(C)CC)(c3ccccc3)c3ccccc31)C2 (stereo not given in full),> 20.6 µM
16,CC(C)(C)NC[C@@H](O)COc1ccccc1C1CCCC1,4.85 µM (active)
17,COCCOC(=O)C1=C(C)NC(C)=C(C(=O)OC(C)C)[C@H]1c1cccc([N+](=O)[O-])c1,> 20.6 µM
18,CC(=O)OCC(=O)[C@@]1(O)CC[C@@H]2[C@H]3CCC4=CC(=O)C=C[C@]4(C)[C@]3(F)[C@@H](O)C[C@@]21C,0.00326 µM (active)
19,CC[C@H](C)C(=O)O[C@@H]1C[C@H](C)C=C2C=C[C@H](C)[C@@H](CC[C@H]3C[C@@H](O)CC(=O)O3)[C@H]21,> 20.6 µM
20,CCCCC[C@H](O)/C=C\[C@H]1[C@H](C/C=C\CCCC(=O)O)[C@@H](O)C[C@H]1O (tested in a mixture with another compound),> 20.6 µM

row,Structure (SMILES),Potency
1,C#C[C@@]1(O)CC[C@@H]2[C@@H]3CCC4=CC(=O)CC[C@@H]4[C@H]3CC[C@]21CC,0.0832 µM (active)
2,C[C@@H]1[C@H]2CC[C@@H]3[C@@H]4CC=C5C[C@@H](N(C)C)CC[C@]5(C)[C@@H]4CC[C@@]32CN1C,> 20.6 µM
3,CO[C@H]1[C@H](O[C@H]2O[C@@H](C)[C@@H](O[C@@H]3C[C@](C)(O)[C@H](O)[C@H](C)O3)[C@@H](N(C)C)[C@@H]2O)[C@@H](CC=O)C[C@@H](C)[C@@H](O[C@H]2CC[C@H](N(C)C)[C@H](C)O2)/C=C\C=C/C[C@@H](C)OC(=O)C[C@H]1O,> 20.6 µM
4,CCC[C@H]1C[C@H](C(=O)N[C@H]([C@@H]2O[C@H](SC)[C@@H](O)[C@H](O)[C@@H]2O)[C@H](C)O)N(C)C1,> 20.6 µM
5,C=C1c2c(Cl)ccc(O)c2C(O)=C2C(=O)[C@@]3(O)C(O)=C(C(N)=O)C(=O)[C@@H](N(C)C)[C@@H]3[C@@H](O)[C@H]12,> 20.6 µM
6,CC[C@H](CC[C@H](C)[C@@H]1CC[C@@H]2[C@H]3CC=C4C[C@@H](O)CC[C@]4(C)[C@H]3CC[C@]21C)C(C)C,> 20.6 µM
7,COc1ccc(OC)c([C@H](O)CNC(=O)CN)c1,> 20.6 µM
8,c1ccc(CNc2ncnc3nc[nH]c23)cc1,> 20.6 µM
9,COc1cc(C2Oc3cc(C4Oc5cc(O)cc(O)c5C(=O)C4O)ccc3OC2CO)ccc1O (stereo not given),> 20.6 µM
10,COc1cc2c(cc1OC)-c1cc3ccc(OC)c(OC)c3c[n+]1CC2,> 20.6 µM
11,Cn1c(-c2ccc3c(c2)OCO3)cc(=O)c2ccccc21,> 20.6 µM
12,Clc1ccc([C@H](Cn2ccnc2)OCc2c(Cl)cccc2Cl)c(Cl)c1,> 20.6 µM
13,CCN(CCCCOC(=O)c1ccc(OC)c(OC)c1)[C@@H](C)Cc1ccc(OC)cc1,> 20.6 µM
14,CCN(CC)CCOC(=O)[C@@H](c1ccccc1)C1CCCCC1,> 20.6 µM
15,COc1cccc(-c2nc(NCCc3c[nH]c4ccc(OC)cc34)c3ccccc3n2)c1,> 46 µM
16,C[C@@]12CC[C@H]3[C@@H](CCC4=CC(=O)CC[C@]43C)[C@H]1CC[C@H]2C(=O)CO,0.0622 µM (active)
17,C[C@]12CC[C@@H]3C(=CCc4cc(O)ccc43)[C@@H]1CCC2=O,> 20.6 µM
18,O=C1OCCN1/N=C\c1ccc([N+](=O)[O-])o1,> 20.6 µM
19,C[C@@H]1O[C@H](O[C@@H]2[C@@H](Oc3cc(O)c4c(c3)O[C@H](c3ccc(O)cc3)CC4=O)O[C@@H](CO)[C@@H](O)[C@H]2O)[C@@H](O)[C@H](O)[C@@H]1O,> 20.6 µM
20,C#C[C@]1(O)CC[C@@H]2[C@H]3CCc4cc(OC)ccc4[C@@H]3CC[C@@]21C,> 20.6 µM
